Test results from PubChem BioAssay AID720518 (National Center for Advancing Translational Sciences (NCATS), 2013).
Results filed as inconclusive are left out. The source made the active and inactive calls. The call rests on the fitted dose curve.

Test: qHTS for Inhibitors of Cell Surface uPA Generation: Wild-type Protective Antigen (WT-PrAg) Counterscreen for Cherry-picked Compounds; further: 0% is about no effect
Settings: cells, WT protective antigen toxicity counterscreen; series mostly up to 115 µM; activity (protection): at the top concentration

Structure (SMILES) | activity (protection)
CN(Cc1ccc(C(C)(C)C)cc1)C(=O)Cc1ccc(S(=O)(=O)N2CCOCC2)s1 | -2.37% (inactive)
CC1CCCN(C(=O)c2ccc(CNc3c(N4CCCCC4)c(=O)c3=O)cc2)C1 (stereo not drawn) | 0.517% (inactive)
CCn1c(CNc2ccc(F)cc2)nnc1SCC(=O)Nc1ccccc1OC | -1.71% (inactive)
Cn1c(=O)n(CC(=O)O)c(=O)c2c1nc1n2CCCN1CCc1ccccc1 | -1.35% (inactive)
COc1ccc(C2=C/C(=C\c3ccccc3OC(C)=O)C(=O)O2)cc1 | -1.93% (inactive)
COc1ccccc1NC(=O)Cn1ncc2c1-c1ccccc1OC2 | -0.171% (inactive)
COc1ccccc1N1CCN(C2CC(=O)N(c3ccccc3)C2=O)CC1 (stereo not drawn) | -1.25% (inactive)
CCCS(=O)(=O)c1ccc(COC(=O)Cc2ccc([N+](=O)[O-])cc2)cc1 | -0.882% (inactive)
O=C(Nc1cccc(C2=NCCN2)c1)Nc1cccc(C2=NCCN2)c1 | -2.19% (inactive)
C[N+]1(CC(O)c2ccccc2)CCCCCC1 (stereo not drawn) | 0.142% (inactive)
CS(=O)(=O)Nc1cccc(C2=NN(S(=O)(=O)c3ccccc3)C(c3ccco3)C2)c1 (stereo not drawn) | -0.967% (inactive)
Cc1nc(N2CCN(c3ccc(Cl)cc3)CC2)[nH]c(=O)c1C | 0.512% (inactive)
COc1ccc(CCNC(=O)COC(=O)CNS(=O)(=O)c2ccc(SC)c([N+](=O)[O-])c2)cc1 | 0.375% (inactive)
CCc1nc(SCC(N)=O)c2c(=O)n(C)c(=O)n(C)c2n1 | 1.1% (inactive)
Cc1ccc(S(=O)(=O)NC(=O)Nc2nccs2)cc1 | -1.79% (inactive)
Oc1c(N=NC(=S)Nc2ccccc2F)c2ccccc2n1Cc1ccccc1Cl | -0.848% (inactive)
Cc1noc(C)c1COc1ccc(C(=O)O)cc1 | -0.888% (inactive)
COCCN(C(=O)CSc1nnc(-c2ccncc2)n1C)c1c(N)n(CC(C)C)c(=O)[nH]c1=O | -0.576% (inactive)
